Source: PubChem BioAssay (National Center for Advancing Translational Sciences (NCATS))
The list is not random: actives were taken first. Their share in the collection is about 3.8%.
A549 viability = counter-screen for Nrf2 inhibitors: cytotoxicity in A549 cells; A549 ARE-Fluc cells, CellTiter-Fluor viability, 18-24 h; AID 504648; Potency, µM (highest dose often 46 µM), without a hit: top-dose activity change, negative = cytotoxicity, most hits filed as inhibitors; hit rate 0.16% among 390,000; note: % is set by controls: 0 for no effect and ±100 for the full control effect
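Cytotoxicity counterscreen: CellTiter-Fluor fluorescence was measured in A549 ARE_Fluc cells after 18-24 h of compound exposure in a concentration series. The subsequent BugLite luminescent read reports ARE-luciferase activity.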
TGFb SMAD3 inh = inhibitors of TGF-b signaling; HepG2 CAGA-GFP TGF-b/SMAD3 reporter, GFP fluorescence, 18 h; TGF-beta stimulated, 500 pg/mL final; AID 588855; hit rate 1.2% among 410,000; Potency, µM (doses to about 46.1 µM), inactives show top-dose activity, negative = inhibition, most hits filed as inhibitors; note: % is set by controls: 0 for no effect and ±100 for the full control effect; nearly all actives have a fitted effect of over 65% in size
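HEPG2 CAGA-GFP reporter cells (1000/well, DMEM with 1% FBS) received compounds, then recombinant TGF-beta at 500 pg/mL final for 18 hours at 37 degrees C. Per-cell GFP summed per well was normalised to unstimulated and stimulated DMSO controls before curve fitting.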
ATXN viability = cell viability loss in ATXN counter-screen; S2 cells (HEK-293 line with an ATXN2-luciferase reporter) viability, CellTiter-Fluor protease fluorescence, 24 h; Potency, µM (doses to about 56.7 µM), most hits filed as cytotoxic; hit rate 0.49% among 400,000; AID 651635; note: nearly all actives have a fitted effect of over 40% in size
ATXN2 expr inh = ATXN2 expression inhibition. hit rate 0.72% among 360,000. Potency, µM (series often up to 57 µM), for the others: at the top dose activity change, negative = inhibition, most hits filed as inhibitors. HEK-293 ATXN2-luciferase reporter, luminescence, 24 h; note: % is set by controls: 0 for no effect and ±100 for the full control effect; nearly all actives have a fitted effect of over 55% in size
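qHTS (up to 57 uM final) was run with 24 h compound exposure of reporter cells at 37 °C. Each well was multiplexed: SteadyGlo luminescence measured ATXN2-luciferase expression after a fluorogenic Gly-Phe-AFC viability readout (25 uM final).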
Nrf2 block = Nrf2 pathway inhibition; A549 ARE-Fluc reporter, luciferase luminescence, 18-24 h; Potency, µM (top dose mostly 46 µM), without a hit: top-dose activity change, negative = inhibition, usual class: inhibitors; hit rate 2.1% among 360,000; note: % is set by controls: 0 for no effect and ±100 for the full control effect; nearly all actives have a fitted effect of over 60% in size
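Two sequential reads on A549 ARE_Fluc cells exposed to compound for 18-24 h: a CellTiter-Fluor fluorescence read for viability, then a luciferase luminescence read for Nrf2/ARE activity.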
HepG2 tox = counter-screen for TGF-b inhibitors: cytotoxicity in HepG2 cells | Potency, µM (series often up to 46.1 µM), for inactives: at the top dose activity change, negative = cytotoxicity, usual class: cytotoxic | HepG2 CAGA-GFP viability, ATP luminescence, 18 h | hit rate 0.76% among 410,000 | AID 588856
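CellTiter-Glo luminescence gave cytotoxicity after 18 hours at 37 degrees C. The cells were HepG2 CAGA-GFP in 1% FBS DMEM, stimulated with 500 pg/mL TGF-beta after compound addition. %Activity was normalised to no-cell wells (complete cell-killing) and DMSO (no toxicity), and curves were fitted and classified.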
The depositor's hits bear a star; i = inactive; ? = inconclusive; . = not tested or not shown; [ ] = another dose, or the depositor's remark. Calls come from the whole dose curve; as a rule, active = well fitted curve in the direction sought with a large enough effect; inconclusive = small, poorly fitted or top-dose-only effect, or another doubt; inactive = no such curve, though single readings can be large; an effect the other way counts as inactive or inconclusive. Potency is the fitted concentration of half-maximal effect.

SMILES | A549 viability | TGFb SMAD3 inh | ATXN viability | ATXN2 expr inh | Nrf2 block | HepG2 tox
CCOc1cc(/C=N/N=C/c2ccc(O)c(OCC)c2)ccc1O | 0% | -10% | i | -4% | 13% | -13%
CC1CCc2c(sc3nc(C4CC4)nc(N4CCN(C(=O)c5ccco5)CC4)c23)C1 (stereo not drawn) | ? | ? | ? | ? | ? | 10µM*
O=[N+]([O-])c1ccccc1CNC(Cc1ccccc1)c1ccccc1 (stereo not drawn) | -5% | -19% | i | 6% | -8% | -29%
O=[N+]([O-])/C=C/c1cn(Cc2ccc(Cl)cc2)c2ccccc12 | -17% | -41% | ? | ? | ? | 3.5µM*
N#Cc1nc(N2CCCCC2)nc(N(c2ccccc2)c2ccccc2)n1 | 5% | 4% | . | . | -5% | -1%
c1ccc2c(c1)ccc1ccccc12 | 4% | -12% | i | -5% | 2% | -8%
CCCCC(=O)OCC(=O)C1(O)Cc2c(O)c3c(c(O)c2C(OC2CC(NC(=O)C(F)(F)F)C(O)C(C)O2)C1)C(=O)c1c(OC)cccc1C3=O (stereo not drawn) | ? | ? | 3.5µM* | 2.5µM* | 9.2µM* | -42%
COc1cc([N+](=O)[O-])ccc1NC(=S)NNC(=O)CCC(=O)Nc1ccccc1Cl | -11% | -13% | i | -5% | 9% | -4%
Cc1oc2c(c1C(=O)c1ccc(Cl)cc1)C(=O)C(=O)c1ccccc1-2 | 0% | -7% | 7.1µM* | 5.6µM* | -4% | 10%
COc1ccc(-c2c(-c3ccc(O)cc3O)n[nH]c2C)cc1OC | -2% | 29% | i | -11% | . | -3%
COc1ccc(NC(=O)CCN2C(=O)c3ccccc3C2=O)c(OC)c1 | 5% | 0% | i | 22% | 5% | 10%
Cc1cc(C)nc(NC(=S)NC(=O)c2ccccc2F)n1 | -7% | 15% | i | -24% | 11% | 25%
O=C(CCl)Nc1ccc(N=Nc2ccccc2)cc1 | -14% | ? | 20µM* | . | 10% | 22µM*
CCC(Sc1nc2ncccc2[nH]1)C(=O)N1CCOCC1 (stereo not drawn) | -1% | -4% | i | -12% | 2% | -5%
Cc1cccc(Nc2nc(N)c([N+](=O)[O-])c(N3CC(C)OC(C)C3)n2)c1 (stereo not drawn) | ? | 0% | ? | -29% | 18µM* | 1%
Cc1ccc(N2C(=O)C(CC(=O)Nc3ccc(F)cc3)N(CCC3=CCCCC3)C2=O)cc1 (stereo not drawn) | -12% | 13µM* | ? | ? | -9% | -34%
CCCCN(C(=O)C1CCC(CNS(=O)(=O)c2cccc3nsnc23)CC1)c1ccccc1 (stereo not drawn) | -8% | ? | . | ? | 26µM* | -3%
COc1cccc(Nc2nc(C(C)N)cs2)n1 (stereo not drawn) | . | 10% | i | ? | . | -34%
Cc1ccc(/C=C/C(=O)c2cc(Br)ccc2OC(=O)c2ccco2)cc1 | -5% | -14% | i | -4% | 4% | 11µM*
COc1cc2ncnc(Nc3ccc(F)c(Cl)c3)c2cc1NC(=O)C=CCN1CCCCC1 | . | . | . | 31µM* | . | .
CCCn1c(CCC(=O)Nc2cc(Cl)c(OC)cc2OC)nc2cccnc21 | 1% | -5% | ? | -11% | -4% | -6%
Cc1ccccc1CS(=O)(=O)Cc1ccc(C(=O)NCCc2ccc(Cl)cc2)o1 | -25% | 14µM* | . | . | . | -19%
COc1ccc(NC(=O)c2cc(-c3ccc(F)cc3)no2)cc1OC | -11% | 35% | i | 7% | -14% | 3%
COc1ccc(-c2c(-c3ccc(OC)c(C)c3O)n[nH]c2C)cc1 | -2% | 14µM* | . | ? | -1% | -65%
O=C(Cc1ccccc1)NCC(=O)OCC(=O)c1ccc(OC(=O)c2ccccc2)cc1 | 5% | -1% | i | 70% | . | -3%
SMILES | A549 viability | TGFb SMAD3 inh | ATXN viability | ATXN2 expr inh | Nrf2 block | HepG2 tox
Cc1ccc2cc(CCNC(=O)c3cc4ccccc4o3)c(=O)[nH]c2c1C | 0% | ? | ? | ? | -22% | -23%
Cc1ccccc1NC(=O)CSc1nc(-c2ccccc2)cn1-c1ccccc1F | -13% | 11µM* | ? | ? | . | -1%
S=C(NCC1(c2ccccc2)CCCC1)Nc1ccccc1 | -7% | -23% | i | ? | 16µM* | -28%
O=C(CSc1nc2nc(-c3cccs3)cc(C(F)(F)F)c2c(=O)[nH]1)Nc1c(F)c(F)c(F)c(F)c1F | -13% | -16% | i | ? | ? | -18%
CC1CCN(C(=O)C2COc3ccccc3C2)CC1 (stereo not drawn) | 14% | -14% | i | 12% | . | -9%
CN1CCN(S(=O)(=O)c2ccc(Br)c3ccccc23)CC1 | 19% | -12% | i | -15% | -24% | -13%
C=C(C)Cn1c(N2CCN(c3ccc(OC)cc3)CC2)nc2c1c(=O)n(C)c(=O)n2C | -23% | -21% | i | -29% | 23µM* | 7%
CC(C)N1CCc2c(sc(NC(=O)c3ccc(C(=O)c4ccccc4)cc3)c2C(N)=O)C1 | -10% | ? | ? | ? | ? | -43%
O=C(CN1C(=O)c2ccccc2C1=O)c1ccccc1 | -1% | ? | i | 7% | . | -18%
CC[n+]1c(/C=C(/C)SC)sc2ccccc21 | ? | 6% | i | -12% | ? | -42%
O=C(C1=C[C@H](c2ccc3c(c2)OCO3)C[C@H](OCc2ccc(CO)cc2)O1)N1CCN(Cc2ccc3c(c2)OCO3)CC1 | -7% | -35% | i | 0% | 21µM* | -8%
Cc1cccc(N2CCN(C(=O)C3CCN(C(=O)c4cc5sccc5n4C)CC3)CC2)c1C | ? | 11µM* | . | . | ? | -12%
CCC(C)Sc1cc(-c2nc3cc(C)ccn3c2NC2CCCCC2)ccc1OC (stereo not drawn) | ? | ? | ? | ? | ? | -59%
O=C(NCCCN1CCN(c2ccccc2F)CC1)c1nnc(Cc2ccc(Cl)cc2Cl)o1 | -15% | 11µM* | . | . | 18µM* | -62%
COc1ccc(NC(=O)c2c(NCc3ccc(N(C)C)cc3)sc3c2CCC3)cc1 | -1% | -12% | i | 0% | . | -25%
CC1(C)CC(N2CCCC2)=CC(=[N+]2CCCCCC2)C1 | -23% | -30% | i | ? | -20% | -8%
COc1ccc(Cl)cc1NC(=O)CSc1cn(CC(=O)N2CCCCCC2)c2ccccc12 | -7% | ? | . | . | 26µM* | -8%
CCCn1c(N2CCC(Cc3ccccc3)CC2)nc2c1c(=O)[nH]c(=O)n2C | ? | -14% | i | -4% | . | -17%
